Source: PubChem BioAssay (EPA / NIEHS)
Results filed as inconclusive are left out. Calls of active or inactive are those of the source. Rule for the calls, unless noted: active = hit-call score of the fitted dose curve at least 0.9, where 1 is the maximum; inconclusive = response in the unintended direction; inactive = score below 0.9.

Assays:
[1] = molecular target: Oxysterols receptor LXR-alpha (Homo sapiens) (UniProt Q13133); assay: ATG_LXRa_TRANS: Attagene TRANS-FACTORIAL HepG2 Assay for human Liver X Receptor alpha (LXRa) (AID 2282980); details: HepG2 Attagene TRANS reporter, LXRa transactivation
Chain of Oxysterols receptor LXR-alpha (Homo sapiens) (Q13133 whole entry, looked up, the tested form may be a part): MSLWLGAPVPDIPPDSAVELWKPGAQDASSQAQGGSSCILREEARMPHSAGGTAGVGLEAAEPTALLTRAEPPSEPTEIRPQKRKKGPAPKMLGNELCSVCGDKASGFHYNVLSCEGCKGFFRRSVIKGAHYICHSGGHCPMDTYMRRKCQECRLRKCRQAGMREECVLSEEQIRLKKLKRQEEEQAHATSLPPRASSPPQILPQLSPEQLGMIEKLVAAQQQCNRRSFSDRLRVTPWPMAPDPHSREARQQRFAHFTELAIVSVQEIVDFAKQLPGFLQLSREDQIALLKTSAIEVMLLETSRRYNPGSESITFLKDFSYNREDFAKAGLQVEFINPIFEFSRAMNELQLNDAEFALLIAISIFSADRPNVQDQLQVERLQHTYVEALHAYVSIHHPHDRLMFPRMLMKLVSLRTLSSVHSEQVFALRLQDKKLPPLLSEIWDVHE
In short: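 Transfect HepG2 with GAL4-UAS multiplex reporter constructs (TRANS format, chimeric receptor-GAL4); treat 24 h; extract RNA, reverse-transcribe, PCR-amplify, FAM-label, HpaI-digest; resolve fragments by capillary electrophoresis. Upward response vs DMSO.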

[2] = molecular target: Oxysterols receptor LXR-beta (Homo sapiens) (UniProt P55055); assay: ATG_LXRb_TRANS: Attagene TRANS-FACTORIAL HepG2 Assay for human Liver X Receptor beta (LXRb) (AID 2282981); details: HepG2 Attagene TRANS GAL4-LXRb reporter, mRNA
Chain of Oxysterols receptor LXR-beta (Homo sapiens) (P55055 whole entry, looked up, the tested form may be a part): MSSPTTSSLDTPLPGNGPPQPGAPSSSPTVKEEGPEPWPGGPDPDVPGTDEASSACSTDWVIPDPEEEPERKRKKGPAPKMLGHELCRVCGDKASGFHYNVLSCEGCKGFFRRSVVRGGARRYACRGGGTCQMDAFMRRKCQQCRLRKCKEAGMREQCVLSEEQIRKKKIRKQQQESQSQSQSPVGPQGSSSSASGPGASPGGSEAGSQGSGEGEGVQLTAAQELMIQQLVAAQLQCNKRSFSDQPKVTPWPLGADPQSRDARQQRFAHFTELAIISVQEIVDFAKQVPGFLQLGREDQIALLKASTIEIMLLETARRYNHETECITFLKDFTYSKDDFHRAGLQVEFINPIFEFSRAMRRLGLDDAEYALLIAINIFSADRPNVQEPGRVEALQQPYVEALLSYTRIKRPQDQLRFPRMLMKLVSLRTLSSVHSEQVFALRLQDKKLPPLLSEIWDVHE
In short: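 After 24 h of chemical treatment, transfected HepG2 cells yield total RNA; reporter cDNA is PCR-amplified, FAM-labelled, HpaI-cut and run on capillary electrophoresis. Signal reflects chimeric LXRb-Gal4 activity on GAL4-UAS reporters.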

[3] = molecular target: Hepatocyte nuclear factor 4-alpha (Homo sapiens) (UniProt P41235); assay: ATG_HNF4a_TRANS: Attagene TRANS-FACTORIAL HepG2 Assay for human Hepatocyte Nuclear Factor 4 alpha (HNF4a) (AID 2282982); details: HepG2 HNF4a transactivation reporter, mRNA readout
Chain of Hepatocyte nuclear factor 4-alpha (Homo sapiens) (P41235 whole entry, looked up): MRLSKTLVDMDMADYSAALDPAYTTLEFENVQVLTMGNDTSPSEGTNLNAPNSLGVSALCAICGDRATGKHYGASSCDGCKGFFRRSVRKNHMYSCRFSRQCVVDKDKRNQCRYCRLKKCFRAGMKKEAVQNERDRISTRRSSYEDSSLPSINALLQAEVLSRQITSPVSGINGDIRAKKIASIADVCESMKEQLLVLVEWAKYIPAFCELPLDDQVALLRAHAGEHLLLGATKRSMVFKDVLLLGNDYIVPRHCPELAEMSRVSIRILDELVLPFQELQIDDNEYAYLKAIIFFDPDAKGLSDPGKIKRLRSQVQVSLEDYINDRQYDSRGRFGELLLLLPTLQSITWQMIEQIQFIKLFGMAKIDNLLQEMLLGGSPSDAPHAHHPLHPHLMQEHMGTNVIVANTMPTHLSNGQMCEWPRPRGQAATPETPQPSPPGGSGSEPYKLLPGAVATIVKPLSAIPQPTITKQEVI
In short: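 Multiplexed reporter assay: transfected HepG2, 24 h exposure, total RNA → oligo(dT) RT → PCR → 6-FAM extension → HpaI digest → CE fluorescence. DMSO = negative control.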

[4] = ATG_M_06_TRANS: Attagene TRANS-FACTORIAL HepG2 Assay for M06 Transcription Factor (Internal Marker) (AID 2282983); details: HepG2 Attagene TRANS M06 internal marker reporter;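 note: reporter transcript level by RT-PCR then capillary electrophoresis fluorescence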
In short: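 Background control endpoint: reporter mRNA from transiently transfected HepG2 after 24 h dosing, detected by RT-PCR with capillary electrophoresis fluorescence. Analysed for gain versus DMSO.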

[5] = ATG_M_32_TRANS: Attagene TRANS-FACTORIAL HepG2 Assay for M32 Transcription Factor (Internal Marker) (AID 2282984); details: HepG2 Attagene TRANS M32 internal marker reporter;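 note: transcript level of a background control reporter unit measured by RT-PCR and capillary electrophoresis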
In short: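 Cell-based TRANS-format assay in HepG2: exogenous chimeric GAL4 reporter units transiently expressed, compounds applied 24 h. Reporter mRNA detected by RT-PCR plus capillary electrophoresis; this readout is an internal background marker.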

[6] = molecular target: Nuclear receptor subfamily 4 group A member 2 (Homo sapiens) (UniProt P43354); assay: ATG_NURR1_TRANS: Attagene TRANS-FACTORIAL HepG2 Assay for human Nuclear Receptor Related Protein 1 (NURR1) (AID 2282985); details: HepG2 Attagene TRANS reporter, mRNA readout
Chain of Nuclear receptor subfamily 4 group A member 2 (Homo sapiens) (P43354 whole entry, looked up, the tested form may be a part): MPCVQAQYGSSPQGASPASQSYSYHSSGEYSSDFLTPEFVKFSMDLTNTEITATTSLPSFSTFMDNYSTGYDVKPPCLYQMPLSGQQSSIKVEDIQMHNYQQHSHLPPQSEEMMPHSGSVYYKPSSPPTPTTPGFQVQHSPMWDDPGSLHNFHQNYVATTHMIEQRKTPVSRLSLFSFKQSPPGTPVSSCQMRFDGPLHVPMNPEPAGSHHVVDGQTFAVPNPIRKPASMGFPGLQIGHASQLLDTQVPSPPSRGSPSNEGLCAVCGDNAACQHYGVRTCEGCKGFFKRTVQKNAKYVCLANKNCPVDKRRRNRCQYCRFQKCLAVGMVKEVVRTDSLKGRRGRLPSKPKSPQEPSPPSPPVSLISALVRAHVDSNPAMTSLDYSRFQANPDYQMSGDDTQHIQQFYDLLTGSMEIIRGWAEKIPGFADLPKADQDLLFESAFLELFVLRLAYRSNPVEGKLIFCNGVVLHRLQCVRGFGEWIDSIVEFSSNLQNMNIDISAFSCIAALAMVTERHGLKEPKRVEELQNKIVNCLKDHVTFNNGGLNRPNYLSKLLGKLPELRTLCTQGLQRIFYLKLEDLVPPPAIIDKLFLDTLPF
In short: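 Measures transcriptional activation by an exogenous NR-Gal4 chimera in transfected HepG2 liver cells. After 24 h, reporter RNA is reverse-transcribed, amplified and resolved by capillary electrophoresis; DMSO defines baseline.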

[7] = molecular target: Transcriptional activator Myb (Homo sapiens) (UniProt P10242); assay: ATG_Myb_CIS: Attagene CIS-FACTORIAL HepG2 Assay for human Myeloblastosis (Myb) Proto-Oncogene Transcription Factor (AID 2282986; active = hit-call score of the fitted dose curve at least 0.9, where 1 is the maximum; inactive = score below 0.9); details: HepG2 Attagene CIS-FACTORIAL Myb reporter transcription; actives raise or lower the signal
Chain of Transcriptional activator Myb (Homo sapiens) (P10242 whole entry, looked up): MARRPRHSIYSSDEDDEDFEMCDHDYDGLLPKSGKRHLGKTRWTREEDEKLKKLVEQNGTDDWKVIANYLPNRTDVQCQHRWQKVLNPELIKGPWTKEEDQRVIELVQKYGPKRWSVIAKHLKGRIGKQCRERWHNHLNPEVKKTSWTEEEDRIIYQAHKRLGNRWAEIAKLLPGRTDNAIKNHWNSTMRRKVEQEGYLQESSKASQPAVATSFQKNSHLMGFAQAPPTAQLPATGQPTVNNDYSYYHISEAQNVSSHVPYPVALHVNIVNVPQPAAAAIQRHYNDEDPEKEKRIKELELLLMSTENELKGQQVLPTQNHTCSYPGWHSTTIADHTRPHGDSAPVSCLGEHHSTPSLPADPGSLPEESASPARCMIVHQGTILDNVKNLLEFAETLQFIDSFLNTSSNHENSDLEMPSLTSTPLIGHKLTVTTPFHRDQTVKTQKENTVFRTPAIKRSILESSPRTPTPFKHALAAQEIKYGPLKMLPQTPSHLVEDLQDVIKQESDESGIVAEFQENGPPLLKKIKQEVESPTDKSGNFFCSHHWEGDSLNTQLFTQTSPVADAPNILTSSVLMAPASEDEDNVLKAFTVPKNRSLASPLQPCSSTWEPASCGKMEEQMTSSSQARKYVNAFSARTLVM
In short: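 Endogenous transcription factor activity at a Myb-responsive cis element is reported in human liver HepG2 cells after 24 h chemical treatment. Reporter mRNA is detected by RT-PCR and capillary electrophoresis fluorescence, with DMSO as baseline.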

[8] = ATG_NFI_CIS: Attagene CIS-FACTORIAL HepG2 Assay for human Nuclear Factor I (NFI) (AID 2282989; active = hit-call score of the fitted dose curve at least 0.9, where 1 is the maximum; inactive = score below 0.9); details: HepG2 cis-regulatory reporter, NFI response element transcription; actives raise or lower the signal
In short: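 Endogenous TF activity in HepG2 cells transiently transfected with cis-element-driven multiplexed reporter units, read 24 h after dosing. Reporter mRNA quantified by RT-PCR, 6-FAM labelling, HpaI digestion and capillary electrophoresis; bidirectional fit versus DMSO.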

[9] = molecular target: Bile acid receptor (Homo sapiens) (UniProt Q96RI1); assay: ATG_FXR_TRANS: Attagene TRANS-FACTORIAL HepG2 Assay for Farnesoid X Receptor (FXR) (AID 2282979); details: HepG2 Attagene TRANS FXR-GAL4 reporter transcription;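 note: hits raise reporter mRNA above DMSO so AC50 marks FXR activation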
Chain of Bile acid receptor (Homo sapiens) (Q96RI1 whole entry, looked up, the tested form may be a part): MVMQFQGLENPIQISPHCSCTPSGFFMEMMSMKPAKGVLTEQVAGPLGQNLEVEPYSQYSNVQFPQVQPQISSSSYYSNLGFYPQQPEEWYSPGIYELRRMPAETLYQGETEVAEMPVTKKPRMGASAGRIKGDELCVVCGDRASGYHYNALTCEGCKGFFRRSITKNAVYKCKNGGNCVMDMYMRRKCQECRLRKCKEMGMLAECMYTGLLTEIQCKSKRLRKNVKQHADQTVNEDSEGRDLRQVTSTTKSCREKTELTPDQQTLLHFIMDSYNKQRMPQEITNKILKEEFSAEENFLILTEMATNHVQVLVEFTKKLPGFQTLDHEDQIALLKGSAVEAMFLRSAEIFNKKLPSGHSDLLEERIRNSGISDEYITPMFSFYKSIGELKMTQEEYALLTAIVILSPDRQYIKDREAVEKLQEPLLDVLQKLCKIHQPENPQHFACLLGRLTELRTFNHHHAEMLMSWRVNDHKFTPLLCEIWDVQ
In short: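 Transient transfection of HepG2 with multiplexed GAL4-UAS reporter units; exogenous FXR-GAL4 chimera. Dose 24 h → TriZol RNA → oligo(dT) RT → PCR, 6-FAM primer extension, HpaI cut → CE. Gain vs DMSO.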

[10] = molecular target: Nuclear respiratory factor 1 (Homo sapiens) (UniProt Q16656); assay: ATG_NRF1_CIS: Attagene CIS-FACTORIAL HepG2 Assay for human Nuclear Respiratory Factor 1 (NRF1) Orphan Gene (AID 2282987; active = hit-call score of the fitted dose curve at least 0.9, where 1 is the maximum; inactive = score below 0.9); details: HepG2 NRF1 cis-element reporter, Attagene multiplex; actives raise or lower the signal
Chain of Nuclear respiratory factor 1 (Homo sapiens) (Q16656 whole entry, looked up): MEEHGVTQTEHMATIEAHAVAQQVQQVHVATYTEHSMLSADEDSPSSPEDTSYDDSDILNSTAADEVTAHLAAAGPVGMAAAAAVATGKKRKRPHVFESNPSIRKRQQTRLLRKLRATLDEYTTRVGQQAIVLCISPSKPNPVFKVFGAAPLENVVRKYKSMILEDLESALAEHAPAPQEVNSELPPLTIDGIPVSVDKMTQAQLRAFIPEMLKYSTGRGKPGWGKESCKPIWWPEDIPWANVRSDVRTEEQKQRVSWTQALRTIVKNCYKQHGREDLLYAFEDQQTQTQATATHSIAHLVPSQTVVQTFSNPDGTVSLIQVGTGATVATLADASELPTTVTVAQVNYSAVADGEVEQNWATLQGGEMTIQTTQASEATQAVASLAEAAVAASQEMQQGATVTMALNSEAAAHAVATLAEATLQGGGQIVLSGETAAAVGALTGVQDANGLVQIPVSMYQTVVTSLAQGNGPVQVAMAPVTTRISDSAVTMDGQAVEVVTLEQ
In short: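 Human hepatoma HepG2 cells carrying transfected promoter-regulated reporter units were incubated with test chemicals for 24 h. Reporter transcripts were measured by RT-PCR plus capillary electrophoresis, and endpoints derived by bidirectional fitting with DMSO as baseline.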

SMILES	outcome [1]	outcome [2]	outcome [3]	outcome [4]	outcome [5]	outcome [6]	outcome [7]	outcome [8]	outcome [9]	AC50 [1]	outcome [10]	AC50 [8]
CCCCCCOCCO	inactive	inactive	inactive	inactive	inactive	inactive	inactive	inactive				
NC(=O)Cn1c(=O)cc(CCN2CCN(c3nccc4sccc34)CC2)c2ccc(F)cc21	inactive				inactive	inactive	inactive	inactive	inactive			
C=CCOC(=O)c1ccccc1C(=O)OCC=C		inactive		inactive		inactive	inactive	inactive	inactive	25.1 µM (active)		
Nc1ccc(S(=O)(=O)c2ccc(N)cc2)cc1	inactive	inactive	inactive	inactive	inactive	inactive	inactive	inactive	inactive		inactive	
Cc1ccccc1Cl	inactive	inactive		inactive			inactive	inactive	inactive		inactive	
COc1cc(S(=O)(=O)O)c(C)cc1N=Nc1c(O)ccc2cc(S(=O)(=O)O)ccc12			inactive	inactive		inactive	inactive	inactive	inactive		inactive	
CN[C@H]1CC[C@@H](c2ccc(Cl)c(Cl)c2)c2ccc(S(N)(=O)=O)cc21		inactive	inactive	inactive	inactive		inactive	inactive	inactive			
CN1CCN(Cc2cc(-c3ccc4[nH]c(=O)oc4c3)co2)[C@@H](c2ccc(F)cc2)C1	inactive			inactive	inactive	inactive	inactive	inactive	inactive		inactive	
Nc1nc(N)c2nc(CNc3ccc(C(=O)N[C@@H](CCC(=O)O)C(=O)O)cc3)cnc2n1		inactive	inactive	inactive		inactive	inactive	inactive	inactive			
CC1(C)CC(N=C=O)CC(C)(CN=C=O)C1 (stereo unspecified)		inactive		inactive	inactive	inactive	inactive	inactive	inactive		inactive	
COc1ccc(C)cc1N	inactive	inactive		inactive		inactive	inactive	inactive			inactive	
Nc1ccc2c(c1)C(=O)c1ccccc1C2=O		inactive		inactive		inactive	inactive	inactive			inactive	
C1CCC(SSC2CCCCC2)CC1	inactive	inactive		inactive			inactive				inactive	161 µM (active)
COc1ccc2c(c1)c(CC(=O)O)c(C)n2C(=O)c1ccc(Cl)cc1	inactive				inactive		inactive	inactive				
FC(F)(F)C(F)(F)C(F)(F)C(F)(F)C(F)(F)C(F)(F)CCI	inactive	inactive		inactive	inactive		inactive	inactive				
CNC(=O)[C@H]1O[C@@H](n2cnc3c(NCc4cc(Cl)ccc4OCc4cc(C)no4)ncnc32)[C@H](O)[C@@H]1N	inactive			inactive			inactive	inactive				
O=[N+]([O-])C(CO)(CO)CO	inactive				inactive		inactive	inactive			inactive	
O=C(OCCCCCOC(=O)c1ccccc1)c1ccccc1	inactive		inactive			inactive	inactive	inactive			inactive	
CC(C)c1ccc(C(=O)N=C(N)N)cc1S(C)(=O)=O		inactive		inactive	inactive		inactive	inactive			inactive	
CCCCC(CC)COC(=O)CC(C(=O)OCC(CC)CCCC)S(=O)(=O)O (stereo unspecified)	inactive			inactive		inactive	inactive	inactive			inactive	
